Source: PubChem BioAssay
Unmarked numbers belong to inactive results. No rule for the calls is given here.

System: Aerobactin synthetase IucA (Klebsiella pneumoniae hvKP1)
Assay: IucA enzyme inhibition, primary screen, biochemical, Spectrum library (AID 1346200);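 also: 100% = wells without compound and 0% = wells lacking enzyme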
Details: malachite green pyrophosphate, A620, at 8 µM, stronger effect = lower value

| SMILES | activity remaining [%] |
| --- | --- |
| O=C(CCCN1CCN(c2ccccn2)CC1)c1ccc(F)cc1 | 124 |
| CCC(C)C(=O)O[C@H]1C[C@H](O)C=C2C=C[C@H](C)[C@H](CC[C@@H](O)C[C@@H](O)CC(=O)O)C21 (some centres undefined) | 113 |
| COc1ccc2ccc(=O)oc2c1 | 114 |
| COc1ccccc1OCC(O)CO (centres undefined) | 94.5 |
| O=S(=O)(O)CCS | 118 |
| O=C(O)/C=C/C=C/c1ccccc1 | 103 |
| CCOC(=O)C(Cc1ccc(O)cc1)NC(C)=O (centres undefined) | 98.7 |
| O=C(O)[C@H](O)[C@@](O)(Cc1ccc(O)cc1)C(=O)O | 103 |
| CCCCCCCCCc1ccc(OCCOCCOCCOCCOCCOCCOCCOCCOCCO)cc1 | 109 |
| C[C@H]1OC(n2cc(F)c(=O)[nH]c2=O)C(O)[C@@H]1O (some centres undefined) | 121 |
| CN1CCCC(n2nc(Cc3ccc(Cl)cc3)c3ccccc3c2=O)CC1 (centres undefined) | 106 |
| CC(=O)OC1CCC2(C)C3CC(=O)C4(C)C(CC5OC6(CCC(C)CO6)[C@@H](C)C54)C3CC[C@H]2C1 (some centres undefined) | 102 |
| Cc1cccc2c3c(ccc12)C1=C(C(=O)C3=O)C(C)CO1 (centres undefined) | 114 |
| COc1cccc(O)c1O | 110 |
| CC(C)(N=NC(C)(C)C(=N)N)C(=N)N | 105 |
| CC(=O)OCC(=O)[C@@]1(O)CCC2C3CCC4=CC(=O)CC[C@]4(C)[C@@]3(F)[C@@H](O)C[C@@]21C (some centres undefined) | 91.4 |
| Cc1onc(-c2ccccc2)c1-c1ccc(S(N)(=O)=O)cc1 | 103 |
| Oc1ccc2c(c1)OCC1(O)Cc3cc(O)c(O)cc3C21 (centres undefined) | 91.6 |
| Oc1c(Cl)cc(Cl)c2cccnc12 | 113 |
| COC(=O)c1c(OC)cc2c(c1C)Oc1c(Cl)c(OC(C)=O)c(Cl)c(C)c1C(=O)O2 | 98.6 |

| SMILES | activity remaining [%] |
| --- | --- |
| CCCCOc1ccc(OCCCN2CCOCC2)cc1 | 104 |
| Nc1cc(-c2ccncc2)c[nH]c1=O | 122 |
| CC(=O)OCC(=O)[C@@]1(O)[C@H](C)CC2C3CCC4=CC(=O)C=C[C@]4(C)[C@@]3(F)[C@@H](O)C[C@@]21C (some centres undefined) | 119 |
| COc1c(N2CCNC(C)C2)c(F)cc2c(=O)c(C(=O)O)cn(C3CC3)c12 (centres undefined) | 123 |
| COC(=O)c1c(Cl)c(Cl)c(C(=O)OC)c(Cl)c1Cl | 110 |
| C[N+](C)(C)C[C@H](O)CC(=O)[O-] | 100 |
| COC(=O)[C@@H]1OC(=O)[C@H]2O[C@@]23[C@@]1(C)CCC1[C@@]2(C)CCC(=O)C(C)(C)C2C[C@@H](OC(C)=O)[C@]13C (some centres undefined) | 109 |
| CC1=CC2C(CC1=O)C(C)=CCC2C(C)C (centres undefined) | 104 |
| CC(=O)O[C@@H]1CC[C@@]2(C)C(C[C@@H](OC(C)=O)[C@@]3(C)C4=CC(=O)O[C@@H](c5ccoc5)[C@]4(C)CCC23)C1(C)C (some centres undefined) | 121 |
| CC(=O)O[C@@H]1C=C[C@@]2(C)C(C[C@@H](OC(C)=O)[C@@]3(C)C4=CC(=O)O[C@@H](c5ccoc5)[C@]4(C)CCC23)C1(C)C (some centres undefined) | 82.6 |
| COCCCOc1cc(C[C@@H](C[C@H](N)[C@@H](O)C[C@H](C(=O)NCC(C)(C)C(N)=O)C(C)C)C(C)C)ccc1OC | 107 |
| Nc1ccc(N=Nc2ccccc2)c(N)n1 | 112 |
| COc1c(O)cccc1O | 87.7 |
| O=C(O)/C=C(\CC(=O)O)C(=O)O | 89.8 |
| CC(=O)c1c(O)cc(O)cc1O | 94.3 |
| C=C1C2CC[C@@]3(C)[C@H](c4ccoc4)OC(=O)C[C@]13O[C@H]1CC(O)C(C)(C)C(CC(=O)OC)[C@@]21C (some centres undefined) | 86.1 |
| COc1c2occc2c(OC)c2c(=O)cc(C)oc12 | 116 |
| O=C(O)CN(CC(=O)O)Cc1cc2c(-c3ccccc3C(=O)O)c3cc(CN(CC(=O)O)CC(=O)O)c(=O)cc-3oc2cc1O | 113 |
| COc1ccc(-c2cc(=O)c3c(O)cc(O)c(-c4cc(-c5cc(=O)c6c(O)cc(O)cc6o5)ccc4OC)c3o2)cc1 | 117 |
